Reference: PubChem BioAssay (NCI)
About 79,000 compounds went through this panel and 15% of them were active in at least one assay; those are over-represented in the sample as a whole. No stated cut-off is given here; in the data, active means growth inhibition above about 70%; inactive means the rest.

Tests used:
[1] = NCI Yeast Anticancer Drug Screen. Data for the rad50 strain (AID 155);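 further: 0% = growth of vehicle-only cultures of the same strain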; conditions: S. cerevisiae rad50 strain growth inhibition; at 50.0 µM; hits give high values
In short: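 Growth of the mutant yeast was measured after compound exposure and referenced to vehicle-treated cultures.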

[2] = NCI Yeast Anticancer Drug Screen. Data for the mec2-1 strain (AID 157); conditions: S. cerevisiae mec2-1 strain, at 50.0 µM, hits give high values
In short: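 Growth inhibition is read against vehicle-treated controls after compound exposure of the mec2-1 yeast strain, which is defective in DNA damage repair or cell cycle control.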

[3] = NCI Yeast Anticancer Drug Screen. Data for the sgs1 mgt1 strain (AID 161);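 further: 0% = growth of cultures given vehicle only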; conditions: S. cerevisiae sgs1 mgt1 strain, at 50.0 µM, hits give high values
In short: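 Percent growth inhibition was derived by comparing compound-exposed mutant yeast with vehicle-exposed cultures. The strain carries alterations in DNA damage repair.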

[4] = NCI Yeast Anticancer Drug Screen. Data for the cln2 rad14 strain (AID 165);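 further: 0% = growth equal to vehicle treated cultures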; conditions: S. cerevisiae cln2 rad14 strain, at 50.0 µM, hits give high values
In short: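 Growth inhibition, relative to vehicle-treated controls, is the read-out. The test organism is a yeast strain with defined genetic alterations, cln2 rad14.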

[5] = NCI Yeast Anticancer Drug Screen. Data for the bub3 strain (AID 167); conditions: S. cerevisiae bub3 mutant strain, at 50.0 µM, hits give high values
In short: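 Whole-cell yeast assay. The mutant strain was incubated with compounds, and growth inhibition was determined by comparison with vehicle-treated cells.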

[6] = NCI Yeast Anticancer Drug Screen. Data for the mlh1 rad18 strain (AID 175); conditions: S. cerevisiae mlh1 rad18 strain growth inhibition; at 50.0 µM; hits give high values
In short: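 Cells of a genetically altered yeast strain, deficient in DNA damage repair, were treated with compound. Their growth was then compared with that of vehicle-treated cultures to give inhibition.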

Measured: growth inhibition

COc1cc(C(=O)C/C(CCC(=O)Nc2ccccc2[N+](=O)[O-])=N\NC(=O)C(N)=O)ccc1O
inactive: [1] -20.5% | [2] 9.8% | [3] -47.4% | [4] 5.9% | [5] -16.2% | [6] -24.4%

O=C(O)C(F)(F)C(F)(F)C(F)(F)C(F)(F)C(=O)O
inactive: [1] -1.85% | [2] -2.95% | [3] -37.8% | [4] -28.3% | [5] -45.8% | [6] -22.8%

C[N+](C)(C)CCCOC1=Nc2ccccc2O/C1=C/c1ccccc1
inactive: [1] -52.2% | [2] 2.1% | [3] -6.3% | [4] -27.4% | [5] -4.1% | [6] 18.5%

c1ccc(C2OC3C4COC(O4)C3O2)cc1 (stereo unspecified)
inactive: [1] -24.7% | [2] -19.9% | [3] -15.4% | [4] -19.1% | [5] -1.75% | [6] -9.7%

CCCCN(CCCC)S(=O)(=O)N1CCOCC1
inactive: [1] -12.3% | [2] -10.1% | [3] 3% | [4] 9.1% | [5] 10.4% | [6] 2.75%

O=C(O)C(O)(O)C(O)(O)C(=O)O
inactive: [1] 6.35% | [2] -22.6% | [3] -4% | [4] 4.85% | [5] -5.85% | [6] -10.4%

CCOC(=O)/C=C(\N=P(c1ccccc1)(c1ccccc1)c1ccccc1)C(F)(F)C(F)(F)C(F)(F)C(F)(F)C(F)(F)F
inactive: [1] 19.4% | [2] 4% | [3] 32.4% | [4] 18.4% | [5] 20.2% | [6] 45.2%

CC1(c2ccco2)CCC(=O)CC1=O (stereo unspecified)
inactive: [1] 4.2% | [2] 4.25% | [3] 4.1% | [4] 11.2% | [5] -12.9% | [6] 1.1%

COC(=O)C1N=CSCC1(C)O (stereo unspecified)
inactive: [1] -4.8% | [2] 15.3% | [3] -25.9% | [4] 12.5% | [5] -2.45% | [6] -16.4%

COc1cccc(C(Nc2nncs2)Nc2nncs2)c1
inactive: [1] 3.1% | [2] -9.2% | [3] -8.45% | [4] 13.9% | [5] -20.3% | [6] 16.1%

CC(C)CCc1ccccc1O
inactive: [1] -14.7% | [2] -21.1% | [3] -28.6% | [4] -19.9% | [5] 0.1% | [6] -14.5%

CC(O)C(O)C(O)C(O)C=O (stereo unspecified)
inactive: [1] -13.2% | [2] -11.8% | [3] 3.8% | [4] 14.1% | [5] 7% | [6] -10.2%

CCCC(CCc1ccccc1)C(=O)NC(N)=O (stereo unspecified)
inactive: [1] 4.5% | [2] -5.6% | [3] 1.45% | [4] 2.55% | [5] 42.7% | [6] 1.4%

Clc1cc(Cl)cc(Nc2nc3ccccc3nc2-c2cccs2)c1
inactive: [1] -19.3% | [2] -14% | [3] 33.2% | [4] 3.35% | [5] -29.1% | [6] -10.2%

CCOC(=O)C(C)c1nc2ccc(C(F)(F)F)cc2[nH]c1=O (stereo unspecified)
inactive: [1] 2.15% | [2] 16.7% | [3] 40.4% | [4] 14.2% | [5] 43.4% | [6] 39.5%

C/C(=C\N1CCCCC1)C(=O)c1ccc(F)cc1
inactive: [1] 9.3% | [2] 13.2% | [3] -4.65% | [4] 6.25% | [5] -16.4% | [6] 24.7%

COc1ccc([N+](=O)[O-])c2c(C)cc(=O)[nH]c12
inactive: [1] 32.1% | [2] 19.4% | [3] 21.9% | [4] -9.5% | [5] -23.6% | [6] 35.7%

C=C(C)C(=O)OCCOCC(CC)CCCC (stereo unspecified)
inactive: [1] 11.2% | [2] -8.8% | [3] -5% | [4] -0.3% | [5] -3.35% | [6] -1.8%

O=S(=O)(c1ccccc1)N1CN(S(=O)(=O)c2ccccc2)CN(S(=O)(=O)c2ccccc2)C1
inactive: [1] 0.95% | [2] -9.35% | [3] 19.5% | [4] 10.6% | [5] 17.9% | [6] 6.35%

Cc1ccc(NC(=O)CCC(NS(=O)(=O)c2ccc(C)cc2)C(=O)O)cc1 (stereo unspecified)
inactive: [1] 26.4% | [2] 17.5% | [3] 25.6% | [4] 18.6% | [5] -1.1% | [6] 42.1%

CCOc1ccc(NC(=O)CCc2nnc(SC)o2)cc1
inactive: [1] 20.5% | [2] -17.2% | [3] -4.75% | [4] -16.4% | [5] 29.1% | [6] 23.2%

COC(=O)C1=C(C)N(NC(=O)c2ccccc2)C2(O)CCCC(=O)C12C (stereo unspecified)
inactive: [1] 20.2% | [2] 2.2% | [3] 17.8% | [4] -29.6% | [5] -6.05% | [6] 23.9%

CCOC(=O)C(CO)NC(=O)C[NH-].CCOC(=O)C(CO)NC(=O)C[NH-].[Cl][Pt+2][Cl] (stereo unspecified)
inactive: [1] -12.5% | [2] -8.55% | [3] -17.4% | [4] -34.4% | [5] -3.5% | [6] 12.2%

CCC12C=CCN(CCc3c([nH]c4ccccc34)/C=C\1)C2 (stereo unspecified)
inactive: [1] -8.95% | [2] -8.75% | [3] -7.25% | [4] -1.6% | [5] 6.55% | [6] -15.8%

CC(C(O)c1ccccn1)[N+](=O)[O-] (stereo unspecified)
inactive: [1] -11.4% | [2] 1.55% | [3] -7.1% | [4] -21.1% | [5] -10.7% | [6] -3.4%

Nc1cccc(C(F)(F)F)c1N
inactive: [1] -13.6% | [2] -15.4% | [3] -6.7% | [4] -24.4% | [5] -13.6% | [6] 8.3%

NC1=NN(c2ccccc2)C(=O)C1/C(=N\NC(=O)c1cc2ccccc2cc1O)C(=O)Nc1ccc(Cl)cc1 (stereo unspecified)
inactive: [1] 40.5% | [2] 21.9% | [3] -7.4% | [4] 24.8% | [5] 22.8% | [6] 49.5%

c1ccc(CNc2ncccn2)nc1
inactive: [1] 21.8% | [2] 7.45% | [3] 40.7% | [4] 7.35% | [5] -10% | [6] 11.4%

O=C1NC2(CCN(CCCC3(c4ccc(F)cc4)OCCO3)CC2)Oc2ccccc21
inactive: [1] -11.6% | [2] -35.7% | [3] -1.15% | [4] -11.6% | [5] 5.8% | [6] -55.7%

CN(C)N=Nc1ccc(Cl)cc1
inactive: [1] -5.15% | [2] 21.9% | [3] 16.6% | [4] -56.6% | [5] 35% | [6] 8.3%

N#CC1C[C@@H]2CC3(CCC2CN1C(=O)c1ccccc1)OCCO3 (stereo partly specified)
inactive: [1] 8.25% | [2] -9.6% | [3] -12.1% | [4] -24.6% | [5] 0.9% | [6] -14%

O=C1NC(Nc2ccccc2)=NC(C(F)(F)F)(C(F)(F)F)N1
inactive: [1] -1.5% | [2] 1.1% | [3] 36% | [4] 32.5% | [5] 39.6% | [6] -8%

CC(=O)OCCOCNC(=S)NN
inactive: [1] -7.55% | [2] 7.8% | [3] 11.2% | [4] -16.3% | [5] -3.95% | [6] -4.8%

COCC(Cl)/C(N)=N\S(=O)(=O)c1ccc(Cl)cc1 (stereo unspecified)
inactive: [1] 5.8% | [2] -17.4% | [3] 15.2% | [4] 14.8% | [5] 26.2% | [6] 4.95%

N/C(=N\c1nc(N)cc(N)n1)Nc1ccc(S(N)(=O)=O)cc1
inactive: [1] -15.2% | [2] 4.25% | [3] -6.25% | [4] -32.2% | [5] -5.6% | [6] -4.15%

O=C(NC(=O)c1ccc([N+](=O)[O-])cc1)Nc1ccccc1
inactive: [1] 10.3% | [2] -4.35% | [3] -1.4% | [4] -25.4% | [5] -14.8% | [6] 5%

CNCCC(=O)C1CCC(OC)CC1 (stereo unspecified)
inactive: [1] 26.2% | [2] -3% | [3] 2.1% | [4] -49.5% | [5] 5.45% | [6] -8.45%

Cc1c(Cl)cccc1NC(=O)Nc1ccc(S(N)(=O)=O)cc1
inactive: [1] 0.7% | [2] 29.4% | [3] 39.4% | [4] 1.4% | [5] 21.8% | [6] 19.1%

CN(C=O)/C=C/c1cc(O)ccc1O
inactive: [1] -0.95% | [2] -0.8% | [3] -1.6% | [4] -4.1% | [5] 7.7% | [6] 5.4%

CC(=O)OCOC(=O)CN(CC(=O)OCOC(C)=O)Cc1cc2c(cc1OC(C)=O)Oc1cc(OC(C)=O)c(CN(CC(=O)OCOC(C)=O)CC(=O)OCOC(C)=O)cc1C21OC(=O)c2ccccc21
inactive: [1] 14.1% | [2] 9.1% | [3] 15.2% | [4] 14.8% | [5] -5% | [6] 35.1%

CCCC(=O)OCc1ccc(Cl)cc1Cl
inactive: [1] 31.6% | [2] 13.3% | [3] 14.8% | [4] 7.75% | [5] 0% | [6] 13.9%
